# Measurements published in ChEMBL document CHEMBL1961873, “Compounds: GSK PKIS; Assays: Nanosyn kinase panel” (2012).
# Experiments:
# [1] = target: Serine/threonine-protein kinase MARK2 (Homo sapiens) (UniProt Q7KZI7); details: at 1 µM
# [2] = target: PAS domain-containing serine/threonine-protein kinase (Homo sapiens) (UniProt Q96RG2); details: at 0.1 µM
# [3] = target: PAS domain-containing serine/threonine-protein kinase (Homo sapiens) (UniProt Q96RG2); details: at 1 µM
# [4] = target: Phosphorylase b kinase gamma catalytic chain, skeletal muscle/heart isoform (Homo sapiens) (UniProt Q16816); details: at 0.1 µM
# Sequence of Phosphorylase b kinase gamma catalytic chain, skeletal muscle/heart isoform (Homo sapiens) (Q16816 whole entry, looked up, canonical isoform): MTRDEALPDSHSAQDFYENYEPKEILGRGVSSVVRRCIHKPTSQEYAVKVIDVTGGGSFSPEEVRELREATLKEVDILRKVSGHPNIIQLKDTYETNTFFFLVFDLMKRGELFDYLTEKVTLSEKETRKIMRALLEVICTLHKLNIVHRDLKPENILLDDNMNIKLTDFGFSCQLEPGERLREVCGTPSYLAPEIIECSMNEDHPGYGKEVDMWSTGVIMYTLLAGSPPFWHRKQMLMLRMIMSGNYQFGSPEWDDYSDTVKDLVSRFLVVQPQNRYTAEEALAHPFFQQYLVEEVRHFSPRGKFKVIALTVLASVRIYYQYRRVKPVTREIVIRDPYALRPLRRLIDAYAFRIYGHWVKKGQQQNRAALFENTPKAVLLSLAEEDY
# [5] = target: Phosphorylase b kinase gamma catalytic chain, skeletal muscle/heart isoform (Homo sapiens) (UniProt Q16816); details: at 1 µM
# [6] = target: T1, Phosphorylase b kinase gamma catalytic chain, liver/testis isoform (Homo sapiens) (UniProt P15735); details: at 0.1 µM
# T1 sequence (whole entry): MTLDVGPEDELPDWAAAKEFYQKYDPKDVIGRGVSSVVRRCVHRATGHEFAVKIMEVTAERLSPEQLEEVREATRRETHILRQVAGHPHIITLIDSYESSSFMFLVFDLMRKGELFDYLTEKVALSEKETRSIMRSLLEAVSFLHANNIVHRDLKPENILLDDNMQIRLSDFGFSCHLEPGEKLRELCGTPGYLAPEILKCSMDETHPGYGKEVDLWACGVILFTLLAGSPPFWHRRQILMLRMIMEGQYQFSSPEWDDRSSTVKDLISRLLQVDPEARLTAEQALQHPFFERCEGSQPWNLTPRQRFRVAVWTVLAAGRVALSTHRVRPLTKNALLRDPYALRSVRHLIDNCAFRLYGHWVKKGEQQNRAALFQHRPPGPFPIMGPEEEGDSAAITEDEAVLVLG
# [7] = target: T1, Phosphorylase b kinase gamma catalytic chain, liver/testis isoform (Homo sapiens); details: at 1 µM
# [8] = target: Serine/threonine-protein kinase pim-1 (Homo sapiens) (UniProt P11309); details: at 0.1 µM
# Sequence of Serine/threonine-protein kinase pim-1 (Homo sapiens) (P11309 whole entry, looked up): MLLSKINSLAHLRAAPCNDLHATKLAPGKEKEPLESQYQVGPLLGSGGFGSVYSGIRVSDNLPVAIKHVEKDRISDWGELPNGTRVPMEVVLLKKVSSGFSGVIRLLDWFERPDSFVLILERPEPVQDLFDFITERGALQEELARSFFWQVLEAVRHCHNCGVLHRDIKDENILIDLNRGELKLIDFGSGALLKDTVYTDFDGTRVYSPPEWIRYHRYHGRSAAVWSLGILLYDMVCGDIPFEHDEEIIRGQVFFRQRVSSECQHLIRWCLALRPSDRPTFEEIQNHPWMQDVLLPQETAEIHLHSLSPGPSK
# [9] = target: Serine/threonine-protein kinase pim-1 (Homo sapiens) (UniProt P11309); details: at 1 µM
# [10] = target: Serine/threonine-protein kinase pim-2 (Homo sapiens) (UniProt Q9P1W9); details: at 0.1 µM;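 note: reported value is the mean percent inhibition of PIM2, measured in the GSK PKIS kinase inhibitor set screen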
# Sequence of Serine/threonine-protein kinase pim-2 (Homo sapiens) (Q9P1W9 whole entry, looked up): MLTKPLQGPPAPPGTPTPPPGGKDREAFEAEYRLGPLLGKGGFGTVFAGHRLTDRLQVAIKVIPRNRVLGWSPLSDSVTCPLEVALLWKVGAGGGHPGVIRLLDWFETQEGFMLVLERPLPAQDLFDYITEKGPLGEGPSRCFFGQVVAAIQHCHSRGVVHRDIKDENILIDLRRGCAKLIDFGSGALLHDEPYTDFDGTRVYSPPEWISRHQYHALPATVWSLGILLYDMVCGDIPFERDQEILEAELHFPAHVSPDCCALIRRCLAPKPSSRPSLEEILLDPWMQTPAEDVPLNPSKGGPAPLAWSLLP
# Sequence of PAS domain-containing serine/threonine-protein kinase (Homo sapiens) (Q96RG2 whole entry, the tested form may be a part, canonical isoform): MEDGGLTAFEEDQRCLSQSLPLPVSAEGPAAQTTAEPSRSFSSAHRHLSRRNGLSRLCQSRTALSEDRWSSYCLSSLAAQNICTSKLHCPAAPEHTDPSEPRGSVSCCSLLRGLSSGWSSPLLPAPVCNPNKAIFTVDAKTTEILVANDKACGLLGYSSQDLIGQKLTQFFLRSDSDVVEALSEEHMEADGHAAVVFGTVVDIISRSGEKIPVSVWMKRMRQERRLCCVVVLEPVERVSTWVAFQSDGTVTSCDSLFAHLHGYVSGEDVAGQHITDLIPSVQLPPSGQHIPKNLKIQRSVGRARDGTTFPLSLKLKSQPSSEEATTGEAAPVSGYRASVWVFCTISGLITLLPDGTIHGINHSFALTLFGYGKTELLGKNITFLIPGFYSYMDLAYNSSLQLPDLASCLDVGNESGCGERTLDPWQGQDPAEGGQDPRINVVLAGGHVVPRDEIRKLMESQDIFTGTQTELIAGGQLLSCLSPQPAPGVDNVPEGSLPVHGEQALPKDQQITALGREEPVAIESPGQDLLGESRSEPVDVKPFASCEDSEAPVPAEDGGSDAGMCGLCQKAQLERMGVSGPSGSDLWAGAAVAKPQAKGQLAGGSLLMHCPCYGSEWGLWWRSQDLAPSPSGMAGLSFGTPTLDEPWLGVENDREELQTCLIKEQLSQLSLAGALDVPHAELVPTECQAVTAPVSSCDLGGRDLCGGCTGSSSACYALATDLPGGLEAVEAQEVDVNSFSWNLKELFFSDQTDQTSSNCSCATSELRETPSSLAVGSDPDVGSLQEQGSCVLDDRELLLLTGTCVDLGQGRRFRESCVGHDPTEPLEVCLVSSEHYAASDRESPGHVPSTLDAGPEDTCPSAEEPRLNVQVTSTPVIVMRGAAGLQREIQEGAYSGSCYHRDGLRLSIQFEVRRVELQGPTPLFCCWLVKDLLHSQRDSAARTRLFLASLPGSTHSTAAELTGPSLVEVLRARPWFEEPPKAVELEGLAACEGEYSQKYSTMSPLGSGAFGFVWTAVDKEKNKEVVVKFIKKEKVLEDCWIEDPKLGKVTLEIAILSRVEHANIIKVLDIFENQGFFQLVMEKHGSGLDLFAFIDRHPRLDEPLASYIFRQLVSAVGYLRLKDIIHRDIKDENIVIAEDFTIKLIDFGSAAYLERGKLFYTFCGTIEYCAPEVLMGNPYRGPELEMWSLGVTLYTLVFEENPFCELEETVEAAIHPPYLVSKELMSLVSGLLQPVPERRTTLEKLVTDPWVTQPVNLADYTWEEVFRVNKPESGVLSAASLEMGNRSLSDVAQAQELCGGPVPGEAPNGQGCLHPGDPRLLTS
# Sequence of Serine/threonine-protein kinase MARK2 (Homo sapiens) (Q7KZI7 whole entry, the tested form may be a part): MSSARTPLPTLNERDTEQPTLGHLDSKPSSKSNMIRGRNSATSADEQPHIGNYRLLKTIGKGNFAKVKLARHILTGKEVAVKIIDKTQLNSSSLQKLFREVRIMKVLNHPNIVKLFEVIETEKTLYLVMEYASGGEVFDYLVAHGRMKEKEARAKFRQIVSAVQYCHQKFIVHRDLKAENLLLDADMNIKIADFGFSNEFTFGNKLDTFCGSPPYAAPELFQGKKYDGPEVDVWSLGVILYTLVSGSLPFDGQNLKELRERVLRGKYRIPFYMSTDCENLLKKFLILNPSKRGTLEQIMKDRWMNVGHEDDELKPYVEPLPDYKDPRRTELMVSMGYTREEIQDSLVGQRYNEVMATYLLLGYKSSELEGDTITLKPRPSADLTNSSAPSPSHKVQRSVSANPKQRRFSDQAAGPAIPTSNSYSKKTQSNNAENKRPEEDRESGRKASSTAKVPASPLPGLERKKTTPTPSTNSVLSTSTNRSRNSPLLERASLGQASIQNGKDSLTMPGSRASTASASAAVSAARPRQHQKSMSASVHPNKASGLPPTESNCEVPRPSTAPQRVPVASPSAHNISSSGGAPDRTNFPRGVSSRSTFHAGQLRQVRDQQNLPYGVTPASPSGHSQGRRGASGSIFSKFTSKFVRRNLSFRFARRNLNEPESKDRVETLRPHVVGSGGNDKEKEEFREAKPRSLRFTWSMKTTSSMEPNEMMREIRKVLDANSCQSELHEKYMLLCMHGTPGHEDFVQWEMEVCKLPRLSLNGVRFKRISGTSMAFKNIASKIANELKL
Compound,inhibition [1] [%],inhibition [2] [%],inhibition [3] [%],inhibition [4] [%],inhibition [5] [%],inhibition [6] [%],inhibition [7] [%],inhibition [8] [%],inhibition [9] [%],inhibition [10] [%]
O=C(O[C@H]1CN[C@H](C#Cc2cc3ncnc(Nc4ccc5c(ccn5Cc5cc(F)ccc5F)c4)c3s2)C1)N1CCOCC1,-0.27,0.1,-1.39,3.09,4.72,4.96,2.49,0.84,0.83,0.44
Cc1cc(O)cc(C)c1/C=C/c1cncc(C(=O)OC(C)(C)C)c1,1.18,-0.08,0.02,3.95,-7.1,3.11,1.25,0.18,0.23,0.32
NC(=O)c1ccc2c(-c3ccnc(NCCCO)n3)c(-c3ccc(F)cc3)nn2c1,1.98,0.06,-1.12,6.92,7.38,5.28,2.16,1.1,0.82,-0.18
CS(=O)(=O)Nc1ccc(-c2ccc3c(NC(=O)C4CC4)n[nH]c3c2)cc1,0.66,0.49,-0.44,1.67,5.46,3.59,-0.4,0.94,2,0.44
CCS(=O)(=O)c1ccc(OC)c(Nc2ncc(-c3cccc(F)c3)o2)c1,2.64,-0.05,-0.06,6.05,24.7,6.86,8.13,1.98,4.66,-0.96
CC1=C(C(=O)Nc2ccc3[nH]ncc3c2)C(c2ccc(F)cc2)N=C(c2ccc(C(F)(F)F)nc2)N1 (stereo not given),2.79,-0.13,-0.98,0.36,1.77,1.74,-0.23,0.3,-0.09,0.44
c1ccc(-c2n[nH]cc2-c2ccnc(-c3ccc(OCCn4ccnc4)cc3)c2)nc1,-0.66,-0.73,-0.48,2.85,6.86,-0.35,3.4,0.32,0.45,0.56
Cn1c(-c2nonc2N)nc2cnccc21,4.69,0.4,-0.76,1.82,0.15,4.05,1.59,2.15,16.4,-0.31
CC(C)c1ccc(-c2cc(-c3c[nH]nc3-c3ccccn3)ccn2)cc1,-0.26,-0.36,-1.24,0.46,1.25,-0.69,-0.76,0.3,-0.2,-0.34
O=C1Nc2ccccc2/C1=C1\CCc2cc(O)ccc21,24,0.2,-1.25,9.05,40.6,6.64,9.59,2.37,10.2,-0.2
CS(=O)(=O)CCNCc1ccc(-c2ccc3ncnc(Nc4ccc(OCc5cccc(C(F)(F)F)c5)cc4)c3c2)o1,5.07,-1.03,-1.02,2.44,4.94,5.95,4.97,1.96,3.18,-0.68
COc1ccc2ncn(-c3cc(O[C@H](C)c4ccccc4C(F)(F)F)c(C(N)=O)s3)c2c1,4.83,-0.55,0.78,1.28,3.44,-1.44,0.1,1.71,7.56,-0.14
CN1CCC(n2cnc(-c3ccc(F)cc3)c2-c2ccnc(NCCO)n2)CC1,-0.08,0.82,0.93,2.34,5.88,4.56,7.31,0.34,1.55,0.95
OCCCNc1nccc(-c2c(-c3ccc(F)cc3)nn3cc(C(F)(F)F)ccc23)n1,1.92,-0.08,-2.07,2.26,5.59,2.88,-0.79,0.12,1.6,0.32
c1cnn2ncc(-c3ccnc(NCCCN4CCOCC4)n3)c2c1,-1.01,-1.6,-2.98,4.51,4.16,4.4,2.46,-0.24,1.23,-0.27
